Rows were chosen to be rich in hits. Some 0.64% of all compounds tested hit in one or more screens of this group.
RECQ1 inh-1 = qHTS Assay for Inhibitors of RecQ-Like Dna Helicase 1 (RECQ1); ATP-dependent DNA helicase Q1 (Homo sapiens), P46063; RECQ1 DNA unwinding, red fluorescence kinetic read; 0.54% of 240,000 active; Potency, µM (titrated, usually from 57.3 µM), for inactives: at the highest dose activity, negative = inhibition, most hits filed as inhibitors;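 note: plate controls were vehicle for no effect and no enzyme for full effect; nearly all actives have a fitted effect of over 30% in size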
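50 nM RECQ1T1 preincubated 15 min with compound in Tris pH 8.0 buffer with MgCl2, DTT, Tween-20 and 2.5 ug/ml poly(dI-dC); started with 200 nM TAMRA/BHQ-2 forked duplex and 2 mM ATP. Unwinding read as fluorescence (525/598 nm), two reads 2 h apart.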
TexasRed fluor = Total Fluorescence Counterscreen for Inhibitors of the Interaction of Thyroid Hormone Receptor and Steroid Receptor Coregulator 2; TRb/SRC2 Texas Red total fluorescence interference; 0.29% of 280,000 active; Potency, µM (titrated, usually from 106 µM), without a hit: top-dose fluorescence change, negative = quenching; active = well fitted curve in either direction with a large enough effect; inconclusive = small, poorly fitted or top-dose-only effect
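Human TRβ ligand-binding domain (0.6 uM) and Texas Red SRC2 peptide (20 nM) in Tris buffer with 1 uM T3 and 5% DMSO were incubated with pinned compound for 5 hr at ambient temperature. Total fluorescence was computed as S + 2P (555/632 nm).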
BLM helicase inh = qHTS Assay for Inhibitors of Bloom's syndrome helicase (BLM) | RecQ-like DNA helicase BLM (Homo sapiens), P54132 | recombinant BLM DNA unwinding, fluorescence dequenching | Potency, µM (highest dose often 56.1 µM), for inactives: at the top dose activity change, negative = inhibition, most hits filed as inhibitors | 0.2% of 350,000 active | AID 2528, 2010;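 note: plate controls were vehicle for no effect and no enzyme for full effect; nearly all actives have a fitted effect of over 35% in size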
TRb SRC2 PPI = qHTS for Inhibitors of the Interaction of Thyroid Hormone Receptor and Steroid Receptor Coregulator 2. Potency, µM (doses to about 106 µM), for the others: top-dose activity change, negative = inhibition, usual class: inhibitors. TRbeta-SRC2 peptide binding, fluorescence polarization; receptor liganded with 1 µM T3. Thyroid hormone receptor beta (Homo sapiens), P10828. 0.065% of 280,000 active;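 note: plate controls were bound peptide for no effect and peptide without receptor for full effect; nearly all actives have a fitted effect of over 50% in size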
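Binding of a 20-amino-acid Texas Red SRC2 peptide (20 nM) to TRb ligand-binding domain (0.6 uM) with agonist T3 at 1 uM was followed by fluorescence polarization after a 5 hr room-temperature incubation.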
RECQ1 conf = Confirmation qHTS Assay for Inhibitors of RecQ-Like Dna Helicase 1 (RECQ1); Potency, µM (doses to about 229 µM), without a hit: at the top dose activity change, negative = inhibition, hits mostly inhibitors; AID 2708, 2010; shares compounds with RECQ1 inh-1; 28% of 610 active; RECQ1 helicase DNA unwinding, fluorescence; note: nearly all actives have a fitted effect of over 45% in size
ADP FP counter = Counterscreen for RECQ1 Inhibitors: ADP Fluorescence Polarization Displacement Assay; shares compounds with RECQ1 inh-1; ADP fluorescence polarization displacement counterscreen; Potency, µM (series often up to 228 µM), for the others: at the top dose activity change, negative = inhibition, most hits filed as inhibitors; 27% of 530 active; AID 2711, 2010; note: nearly all actives have a fitted effect of over 45% in size
RECQ1 inh-2 = Confirmation qHTS Assay for Inhibitors of RecQ-Like Dna Helicase 1 (RECQ1) - Round 2 Cherry Picks | shares compounds with RECQ1 inh-1 | recombinant RECQ1 DNA unwinding, red fluorescence | Potency, µM (highest dose often 119 µM), for inactives: top-dose activity, negative = inhibition, most hits filed as inhibitors | 15% of 1,100 active | AID 504841, 2011; note: nearly all actives have a fitted effect of over 50% in size
* hit, by the source's call; i = inactive; ? = inconclusive; . = no result given; ! = not active in a repeat; [ ] = remark or other dose. Unless noted, calls come from the whole dose curve; as a rule, active = well fitted curve in the direction sought with a large enough effect; inconclusive = small, poorly fitted or top-dose-only effect, or another doubt; inactive = no such curve, though single readings can be large; an effect the other way counts as inactive or inconclusive. Unless noted, % is set by controls: 0 for no effect and ±100 for the full control effect; potency is the fitted concentration of half-maximal effect.

SMILES | RECQ1 inh-1 | TexasRed fluor | BLM helicase inh | TRb SRC2 PPI | RECQ1 inh-2 | others
COc1ccc(NCc2nnc(SCC(=O)Nc3nc(-c4ccccc4)cs3)n2-c2ccccc2)cc1 | 4% | -1% | 1% | 1% | . | RECQ1 conf=15%;ADP FP counter=?
CCCC/C=C\CCCCCCCCO | . | -3%[201 µM] | . | -2%[201 µM] | .
Cc1ccc(/C=C2\SC(=S)N(Cc3ccccc3)C2=O)o1 | 18µM* | 1% | -10% | 21% | . | RECQ1 conf=?;ADP FP counter=34%[91.9 µM]
CCOC(=O)c1cc2c(ccn2C)n1Cc1ccccc1C | 28µM* | 1% | -9% | 0% | ?
COc1ccc(-c2csc(N3CCN(c4cc(C)nc5ccccc45)CC3)n2)cc1OC | 14µM* | -3% | -5% | 2% | -11% | RECQ1 conf=-3%[114 µM];ADP FP counter=?
Cc1cc(C(=O)O)ccc1-c1ccc(/C=C2\NC(=O)N(Cc3ccccc3Cl)C2=O)o1 | -7% | -3% | -7% | 3% | .
COC(=O)c1c(C(=O)OC)c2cccc3cc(-c4ccccc4)c4ccc1c4n32 | 4µM* | -2% | -13% | -19% | ?
O=C(O)CSc1nnc(Cn2c(=O)sc3ccccc32)n1-c1cccc(Cl)c1 | 8% | 0% | 1% | -5% | . | RECQ1 conf=2%;ADP FP counter=-3%
COc1ccc(C2CC(c3ccccc3)Oc3c(C)ccc(C(C)C)c32)cc1 (centres undefined) | 0% | -1% | -4% | -13% | .
COc1ccc(NC(=O)Cn2cnc3c(nc4n3CCCCC4)c2=O)c(OC)c1 | . | -19% | 1% | 5% | .
CCC1CCCCN1C(=O)CCS(=O)(=O)c1cc2c(cc1C)NC(=O)CO2 (centres undefined) | . | 2% | -11% | 2% | .
O=C(CSc1nnc(-c2ccncc2)n1Cc1ccco1)Nc1nc(-c2ccccc2)cs1 | i | -3% | -10% | -4% | . | RECQ1 conf=-16%;ADP FP counter=41%
COc1ccc(C(=O)Nc2nc(-c3ccc([N+](=O)[O-])cc3)c(-c3ccc(OC)cc3)s2)cc1 | ? | 1% | -7% | 6% | -26%
COc1ccc2c(c1)CCc1c(C(=O)N(C)c3ccccc3)noc1-2 | 4.5µM* | 3% | -3% | -3% | -12% | RECQ1 conf=6%[114 µM];ADP FP counter=?
O=C(N/N=C/c1cccnc1)/C(=C\c1cccs1)NC(=O)c1ccccc1 | -7% | 2% | 3% | 1% | .
COc1ccc2cc(C(C)c3nc4ccccc4c(=O)n3N)ccc2c1 (centres undefined) | 28µM* | 0% | -10% | 0% | -23%
COc1cccc(CN2CCN(C(=O)c3ccc(-c4ccccc4)cc3)CC2)c1 | 25µM* | 2% | -2% | 5% | -27%
CNc1ccccc(C(=O)/C=C/c2ccccc2OC)c1=O | 25µM* | -1% | -15% | -2% | ?
Cc1cc(C)c(NC(=O)Cn2c(=O)n(Cc3ccc(C(=O)NCc4ccco4)cc3)c(=O)c3sccc32)c(C)c1 | . | 5% | -25% | 10% | .
Cc1n[nH]c(C)c1N1C(=O)c2cccc3c(N4CCCCCC4)ccc(c23)C1=O | 28µM* | 3% | -4% | -9% | 79µM*
O=c1c2cnn(-c3ccc(Cl)cc3)c2ncn1Cc1ccc(Cl)cc1Cl | . | -1% | -3% | 5% | .
CCOc1ccc(NC(=O)CN2CCN(Cc3ccccc3)S2(=O)=O)cc1 | . | -1% | -3% | 8% | .
COc1cccc(NC(=O)CSc2nc3c(oc4ccccc43)c(=O)n2Cc2ccco2)c1 | . | 1% | -9% | -7% | .
CCCCCCC(O)CCCCCCCCCCC(=O)OC (centres undefined) | . | 2%[201 µM] | . | 0%[201 µM] | .
CC1=Nc2ccccc2/C1=C\c1nc(-c2ccc(C(F)(F)F)cc2)oc1O | -11% | -1% | -3% | 4% | .
SMILES | RECQ1 inh-1 | TexasRed fluor | BLM helicase inh | TRb SRC2 PPI | RECQ1 inh-2 | others
CN1C(=O)c2ccccc2Sc2ccc(NC(=O)COc3ccc(Cl)cc3)cc21 | . | -2% | -6% | 0% | .
Cc1cc(/C=C/c2ccc3cc(N(C)C)ccc3[n+]2C)c(C)n1-c1ccccc1 | 25µM* | 40µM*[fluorescent] | -23% | ? | . | RECQ1 conf=271%;ADP FP counter=40µM*
Cc1ccc(C)n1Cc1ccc(C(=O)O)cc1 | 7.1µM* | ? | 85% | 11% | . | RECQ1 conf=20µM*
CCOC(=O)CN1C(=O)S/C(=C/c2ccc3c(c2)n(C)c(=O)n3C)C1=O | -4% | -2% | 5% | 3% | .
CCc1ccc(/C=C/C(=O)c2cc(Br)ccc(=O)c2O)cc1 | ? | -8% | -21% | -20% | ?
COc1ccc(Cn2nnnc2C(c2cccnc2)N2CCN(c3ccc(O)cc3)CC2)cc1 (centres undefined) | 1.3µM* | 2% | -2% | -11% | 0% | RECQ1 conf=0%[114 µM];ADP FP counter=8%[91.9 µM]
CCOc1ccc(-c2cc(C(F)(F)F)c(C#N)c(SCC(=O)Nc3ccccc3)n2)cc1 | . | -9% | 0% | 3% | .
COC(=O)CCCC1=CC2=CC(=O)C(C)(OC(=O)c3cccs3)C(=O)C2=CN1Cc1ccco1 (centres undefined) | ? | 0%[11.2 µM] | -10%[12.4 µM] | -2%[11.2 µM] | 9%
COc1ccc(NC(=O)CCNS(=O)(=O)c2ccc3c(c2)CCC(=O)N3)cc1 | -4% | -2% | -1% | 7% | . | RECQ1 conf=14%;ADP FP counter=?
Cc1ccc(CSC2=Nc3ccccc3C3=NC(CCC(=O)NCc4ccco4)C(=O)N23)cc1 (centres undefined) | -13% | -1% | -8% | -5% | .
O=C(O)c1ccc(N2C(=O)/C(=C/c3ccc(-c4ccc([N+](=O)[O-])cc4)o3)C=C2c2ccccc2)cc1 | 18µM* | 35µM*[fluorescent] | -20% | 13% | . | RECQ1 conf=22µM*
CCC(=O)Nc1cc(-c2nc3cc(C)cc(C)c3o2)ccc1C | . | -29% | -5% | -11% | .
O=C(O)c1ccccc1-c1c2ccc(=O)cc-2oc2cc(O)ccc12 | 32µM* | 15% | 32µM* | -23% | 79µM* | RECQ1 conf=112µM*;ADP FP counter=0.5µM*
O=C(/C=C/c1ccc(O)c(O)c1)OC1C(O)CC(OC(=O)/C=C/c2ccc(O)c(O)c2)(C(=O)O)CC1O (centres undefined) | -2% | -1% | 6% | 3% | . | RECQ1 conf=6%;ADP FP counter=-3%
OCc1c[nH]c2ccccc12 | -9% | -1% | 4% | -3% | .
Cc1ccc(OCC(=O)N/N=C/C=C/c2ccco2)cc1 | 8.9µM* | -2% | -23% | -1% | . | RECQ1 conf=?;ADP FP counter=?

From PubChem BioAssay
